# About 83,000 compounds went through this panel and 20% of them were active in at least one assay; those are over-represented in the sample as a whole.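 Method: cells in 96-well plates; compound added at one concentration; 48 h incubation; percent growth measured; values under 10 scored active.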 Unmarked numbers belong to inactive results. Calls of active or inactive are those of the source.
# System: HL-60(TB) leukemia
# Assay: NCI-60 one-dose screen, 48 h (100 = growth as untreated, 0 = no growth, -100 = all killed)
# Conditions: 10 µM unless noted
row,SMILES,growth
1,CCOC(=O)C1=C(C)NC(SCc2nnc(-c3ccc(Cl)cc3)o2)=NC1c1ccc(Cl)cc1Cl (stereo not given),-6.39% (active)
2,C=C1c2c(C)nn(-c3ccc(N)cc3)c2N(C)C23CC1C1(C)c4c(C)nn(-c5ccc(N)cc5)c4N(C)C(C)(CC12)C3 (stereo not given),55.7%
3,COc1ccc(NC(=O)c2ccc(-c3ccccc3)cc2)c(C(N)=O)c1,61.7%
4,COCCNc1ccc2c3c(cccc13)C(=O)N(CCN(C)C)C2=O,-17% (active)
5,CCN(CC)CCOC(=O)c1cc(OCc2ccccc2)c(OCc2ccccc2)c(OCc2ccccc2)c1,59.6%
6,C(=N/Nc1ncc(-c2cc3cc(-c4ccccc4)ccc3o2)s1)/c1cccs1,96.4%
7,COc1ccc(-c2nc(SCCC(C)C)nc(N/N=C(/C)c3ccc(C)cc3)c2C#N)cc1,89.8%
8,O=Nc1ccccc1N=O,78.3%
9,Cc1cccc(N2C(=O)/C(=C/C(Cl)=C/c3ccc([N+](=O)[O-])cc3)SC2=S)c1C,-13.3% (active)
10,O=C1c2ccccc2Cc2cccc(Cl)c21,39.5%
11,CCCCCSc1ccc2nc(NC(=O)OCC)sc2c1,4.55% (active)
12,C=CC1=C(C)C2=NC1=CC1=NC(=CC3=C(C)C4=C(O)C(C(=O)O)C(=C5NC(=C2)C(C)C5CCC(=O)O)C4=N3)C(CC)=C1C (stereo not given),89.4%
13,O=c1[nH]c(-c2cn(-c3ccc(Cl)cc3)nn2)nc2ccccc12,100%
14,CC1(C)C(=O)/C(=C\c2ccco2)C[C@]2(C)[C@H]3CC[C@@H]4[C@@H](C(=O)/C=C/c5ccco5)CC[C@@]4(C)[C@]3(C)CC[C@@H]12,81.6%
15,COc1cccc(NC(=O)c2sc3nc4c(cc3c2N)C(=O)CCC4)c1,-2.55% (active)
16,O=[N+]([O-])c1cc(-c2ccccc2)c(O)c([N+](=O)[O-])c1,57.1%
17,CCOc1ccccc1CN1CCc2nc3cc(C(C)(C)C)[nH]n3c(=O)c2C1,99.4%
18,N#Cc1c(-c2ccccc2)cc(-c2ccc(Nc3nc(Nc4ccc(Cl)cc4)nc(Nc4ccc(Cl)cc4)n3)cc2)nc1N,15.6%
19,N#Cc1c(NC(=O)c2ccco2)[n+]([O-])c2cc(Cl)c(Cl)cc2[n+]1[O-],91.8%
20,COC(=O)c1c2c(c(C)[n+]([O-])c1C)C(=O)C(NCc1ccc(OC)cc1)=CC2=O,-51.1% (active)

row,SMILES,growth
1,CS(=O)(=O)Nc1cc(-c2ccc3ncnc(Nc4ccc(F)c(Cl)c4)c3c2)ccc1Cl,65.3%
2,Nc1nc(Cl)cc(NCCCCNc2cc(Cl)nc(N)n2)n1,101%
3,C=C(C)[C@@H]1CCC[C@]2(C(=O)N3CCN(C)CC3)CC[C@]3(C)[C@@H](CC[C@@H]4[C@@]5(C)CC/C(=N\NC(=O)c6ccncc6)C(C)(C)[C@@H]5CC[C@]43C)[C@@H]12,82.8%
4,COc1cccc2c1C(=O)c1c(O)c3c(c(O)c1C2=O)C[C@@](O)(C(C)=O)C[C@@H]3OC1CC(N)C(O)C(C)O1 (stereo not given in full),-63.3% (active)
5,O=C(O)C(c1ccccc1)N1C(=O)CSC1=S (stereo not given),129%
6,CCOC(=O)c1c(C)c2c(n1Cc1ccccc1)CSCC2=O,13.3% [100 µM]
7,CC(C)C1=NOC(=O)C1=Cc1cn(-c2cccnc2)nc1-c1ccccc1,-0.56% (active)
8,CCCCCc1ccc(C)cc1OC(=O)CCl,114%
9,N#Cc1nc(-c2cccc(Br)c2)cc(-c2ccc(Nc3nc(N4CCCCC4)nc(N4CCCCC4)n3)cc2)c1N,-16.4% (active)
10,N#Cc1c(NC(=O)NCc2ccccc2)sc2c1CCCC2,-4.95% (active)
11,O=c1[nH]ccc2nc(N3CCC(O)CC3)nc(Nc3ccc(N4CCOCC4)cc3)c12,18.9%
12,Cc1ccc(-c2csc(NC(=O)N3CCN(c4cc5c(cc4F)c(=O)c(C(=O)O)cn5C4CC4)CC3)n2)cc1,-15.5% (active)
13,C#CCN=C[C@]12CC[C@@H](C(=C)C)[C@@H]1[C@H]1CC[C@@H]3[C@@]4(C)CCC(=O)C(C)(C)[C@@H]4CC[C@@]3(C)[C@]1(C)CC2,-14.3% (active)
14,O=CC(OC(=O)c1ccccc1)C(OC(=O)c1ccccc1)C(COC(c1ccccc1)(c1ccccc1)c1ccccc1)OC(=O)c1ccccc1 (stereo not given),-12.3% (active)
15,CC(C)[C@H](CN)NC[C@H](C)NS(=O)(=O)c1ccc(C(C)(C)C)cc1,95.4%
16,COc1ccc(/C=C(/C(=O)N2CCCCC2)c2cc(OC)c(OC)c(OC)c2)cc1,-17.5% (active)
17,CCn1cc(Cc2cc(C(=O)Nc3cc4cc(OC)c(OC)cc4c(C)n3)ccc2Cl)cn1,13.9%
18,CC(=O)[C@@H]1CC[C@]2(C(=O)O)CC[C@]3(C)[C@H](CC[C@@H]4[C@@]5(C)Cc6c([nH]c7ccccc67)C(C)(C)[C@@H]5CC[C@]43C)[C@@H]12,53.4%
19,O=C(Nc1ccccc1)c1ccco1,95.7%
20,NC(=O)CSc1nc(-c2ccc(F)cc2)cc(-c2ccco2)n1,108%

# — PubChem BioAssay (NCI)
